According to PubChem BioAssay:

Each molecule was assayed against NADPH oxidase 2 (Homo sapiens) (UniProt P04839) (assay: compounds shifting NOX2 Amplex Red fluorescence – cell-based, HEK293-NOX2, PMA-stimulated, NOX inhibitor project, primary screen (AID 1159; note: test concentration not given here)). Settings: 45 min, higher = more signal, called active from +8 up or from −8 down.
NADPH oxidase 2 (Homo sapiens), sequence (P04839 whole entry, looked up): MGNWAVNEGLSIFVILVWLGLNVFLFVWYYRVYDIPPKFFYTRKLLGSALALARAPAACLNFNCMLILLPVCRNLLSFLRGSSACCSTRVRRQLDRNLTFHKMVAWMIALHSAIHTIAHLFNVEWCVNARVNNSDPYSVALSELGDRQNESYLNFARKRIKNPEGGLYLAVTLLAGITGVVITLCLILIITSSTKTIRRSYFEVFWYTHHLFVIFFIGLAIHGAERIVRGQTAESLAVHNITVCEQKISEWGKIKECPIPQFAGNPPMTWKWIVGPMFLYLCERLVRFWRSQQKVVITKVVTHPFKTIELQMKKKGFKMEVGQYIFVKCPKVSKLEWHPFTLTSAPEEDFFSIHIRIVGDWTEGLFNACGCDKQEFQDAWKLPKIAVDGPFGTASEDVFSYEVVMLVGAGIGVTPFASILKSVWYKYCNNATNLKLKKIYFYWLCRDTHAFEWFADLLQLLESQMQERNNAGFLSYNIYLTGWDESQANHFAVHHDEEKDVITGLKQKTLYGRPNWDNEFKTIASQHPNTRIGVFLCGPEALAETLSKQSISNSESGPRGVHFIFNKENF

z-score, inactive:
CCOC(=O)[C@H](Cc1ccccc1)NC(=O)CCC1CC(OC(=O)NCc2ccc3c(c2)OCO3)CC2(CCCC(COC(=O)NCCOC)O2)O1 (stereo partly specified) 0.195
CCOC(=O)[C@H](Cc1ccccc1)NC(=O)CCC1CC(OC(=O)NCc2ccc3c(c2)OCO3)CC2(CCCC(COC(=O)NCCCN3CCCC3=O)O2)O1 (stereo partly specified) 0.996
COC(=O)[C@H](C)NC(=O)CCC1CC(OC(=O)NCCc2ccc(F)cc2)CC2(CCCC(COC(=O)NCCOc3ccccc3)O2)O1 (stereo partly specified) 0.749
O=C1CCCC=C1C(O)C1CCCCC1 (stereo unspecified) 1.46
CCOC(=O)NN=C1C[C@@H](O)[C@@H](O)[C@@H]2[C@@H]3C(=O)N(c4ccc(F)cc4F)C(=O)[C@@H]3CC[C@H]12 -4.88
CC(=O)OC[C@H]1O[C@H](CC=NO[C@@H](C)c2cc(-c3c(C)cc(C)cc3C)no2)C=C[C@@H]1OC(C)=O -1.27
CCOC(=O)CCN1C(=O)[C@H]2[C@H]3[C@H](O)[C@H](O)CC(=NO[C@@H]4O[C@H](CO)[C@@H](O)[C@H](O)[C@H]4O)[C@H]3CC[C@H]2C1=O 0.444
CCOC(=O)[C@H](CC(C)C)NC(=O)CCC1CC(OC(=O)NCCc2ccc(F)cc2)CC2(CCCC(COC(=O)NCc3cccc(C(F)(F)F)c3)O2)O1 (stereo partly specified) 0.61
C[C@H]1CC[C@@H](C(=O)O)N[C@@H]1c1cccc(N2CCCC2=O)c1 -0.207
CC(=O)OC[C@H]1O[C@@H](ON=C2[C@H]3CCn4c(=O)n(-c5ccccc5)c(=O)n4[C@H]3[C@H](O)[C@@H]3O[C@H]23)[C@H](OC(C)=O)[C@@H](OC(C)=O)[C@@H]1OC(C)=O -0.186
CCOC(=O)[C@H](CC(C)C)NC(=O)CCC1CC(OC(=O)NCCc2ccc(F)cc2)CC2(CCCC(COC(=O)NCCCN3CCCC3=O)O2)O1 (stereo partly specified) 0.575
CC(CCC(=O)OC[C@H]1O[C@H](C#Cc2ccccc2)C=C[C@@H]1Oc1ccc(C)cc1)=NOC[C@@H](C)[C@H](OCc1ccccc1)C(C)C 1.21
CCOC(=O)[C@H](Cc1ccccc1)NC(=O)CCC1CC(OC(=O)NCc2cccc3ccccc23)CC2(CCCC(COC(=O)NCCc3ccccc3OC)O2)O1 (stereo partly specified) 0.884
COC(=O)[C@H](C)NC(=O)CCC1CC(OC(=O)NCCc2ccc(F)cc2)CC2(CCCC(COC(=O)NCCc3ccccc3OC)O2)O1 (stereo partly specified) 0.577
CCOC(=O)NN=C1C[C@@H](O)[C@@H](O)[C@@H]2[C@@H]3C(=O)N(C[C@@H]4CCCO4)C(=O)[C@@H]3CC[C@H]12 0.192
CON=C1c2cc(OC)ccc2O[C@H](c2cccc(OC)c2)[C@H]1O -0.837
COC(=O)[C@H](C)NC(=O)CCC1CC(OC(=O)NCc2ccc3c(c2)OCO3)CC2(CCCC(COC(=O)NCCC(C)C)O2)O1 (stereo partly specified) 0.738
C[C@H]1C=CCC(=O)OC[C@H](C)C(=O)N2CCC[C@H]2C(=O)OC1 0.166
CCCNC(=O)OC[C@H]1O[C@H](CCON=C2C[C@@H](O)[C@@H](O)[C@@H]3[C@@H]4C(=O)N(CC)C(=O)[C@@H]4CC[C@@H]23)C=C[C@@H]1Oc1ccc(OC)cc1 -0.708
COC(=O)[C@@H]1CC[C@H](C)[C@@H](c2ccc(C)cc2)N1C(=O)c1ccc(C=NO[C@@H](C)c2cc(-c3c(C)cc(C)cc3C)no2)cc1 0.564
CC(C)(C)N1C(=O)[C@H]2[C@H]3[C@H](O)[C@H](O)CC(=NNC(=O)OCc4ccccc4)[C@H]3CC[C@H]2C1=O -1.18
CO[C@@H]1COC(=O)CC=C[C@H](C)[C@H](OC)COC(=O)[C@@H]2CCCN2C(=O)CC=C[C@H]1C 1.18
Cc1cc2c(nc1C)CCCCN2CC(O)CN1CCCc2nc(-c3ccc(Br)cc3)ccc21 (stereo unspecified) 1.88
COc1ccc(O[C@H]2C=C[C@@H](C#Cc3ccccc3)O[C@@H]2CO)cc1 1.33
C#CCCCON=C1C[C@@H](O)[C@@H](O)[C@@H]2[C@@H]3C(=O)N(C[C@@H]4CCCO4)C(=O)[C@@H]3CC[C@H]12 -0.635
O=C1[C@H]2[C@H]3[C@H](O)[C@H](O)CC(=NO[C@@H]4O[C@H](CO)[C@@H](O)[C@H](O)[C@H]4O)[C@@H]3CC[C@H]2C(=O)N1c1cccc(Oc2ccccc2)c1 0.614
CC#CCOCCC=C1c2ccccc2[C@@H](OC)[C@@H]1C 0.114
CCOC(=O)[C@H](CC(C)C)NC(=O)CCC1CC(OC(=O)NCc2ccc3c(c2)OCO3)CC2(CCCC(COC(=O)NCCOc3ccccc3)O2)O1 (stereo partly specified) 1.02
CON=C(C)CCN1CCCCc2nc(C)c(C)cc21 -0.0289
C=CC[C@@H]1C=C[C@H](ON=CC[C@@H]2C=C[C@H](OC(C)=O)[C@@H](COC(C)=O)O2)[C@@H](CO)O1 -0.893
C[C@@H]1CC[C@@H](C(=O)O)N[C@H]1c1cccc(N2CCOCC2)c1 -0.438
CC(=O)OC[C@H]1O[C@H](CC=NOC[C@@H](O)COCc2ccco2)C=C[C@@H]1OC(C)=O -0.431
CC(CCN1CCc2nc(-c3ccccc3)c(-c3ccccc3)cc2C1)=NO[C@H](C)c1cn([C@H](CO)Cc2ccccc2)nn1 -4.57
CCOC(=O)CCN1C(=O)[C@H]2[C@H]3[C@H](O)[C@H](O)CC(=NNC(=O)OCc4ccc(OC)cc4)[C@H]3CC[C@H]2C1=O 1.67
CC(=O)OC[C@H]1O[C@@H](ON=C(C)CCC(=O)OC[C@H]2O[C@H](C#Cc3ccccc3)C=C[C@@H]2Oc2ccc(C)cc2)[C@H](OC(C)=O)[C@@H](OC(C)=O)[C@@H]1OC(C)=O 1.04
O=C1CCCC=C1C(O)c1ccc([N+](=O)[O-])cc1 (stereo unspecified) 1.42
